Most compounds without a hit are left out; they make up all but 1.7% or so of the library.
GLP1R inv ag: inverse agonists of human GLP-1 receptor; HEK293 GLP-1R CRE-luciferase, luminescence, 24 h; GLP-1R form is constitutively active; P43220; AID 624417; Potency, µM (top dose mostly 38.3 µM), without a hit: at the top dose activity change, negative = inhibition, most hits filed as inhibitors; hit rate 1.6% among 410,000; also: % is scaled to controls: 0 for no effect and ±100 for the full control effect; nearly all actives have a fitted effect of over 55% in size
Target sequence (P43220 whole entry, looked up): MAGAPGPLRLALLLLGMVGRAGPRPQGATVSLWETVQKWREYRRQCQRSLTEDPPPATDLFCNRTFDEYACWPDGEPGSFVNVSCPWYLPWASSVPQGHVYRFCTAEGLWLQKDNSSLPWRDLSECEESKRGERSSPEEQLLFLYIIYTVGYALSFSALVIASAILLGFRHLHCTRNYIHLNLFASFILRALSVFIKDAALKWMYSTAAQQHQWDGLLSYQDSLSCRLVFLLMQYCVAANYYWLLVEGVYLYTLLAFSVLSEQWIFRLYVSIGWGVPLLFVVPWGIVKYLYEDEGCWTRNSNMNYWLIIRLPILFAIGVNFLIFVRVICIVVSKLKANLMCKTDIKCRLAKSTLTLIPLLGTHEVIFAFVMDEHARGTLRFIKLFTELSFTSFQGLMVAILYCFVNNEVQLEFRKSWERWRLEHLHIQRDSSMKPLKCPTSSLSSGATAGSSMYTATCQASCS
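Constitutively active GLP-1R drives a cAMP-responsive luciferase in stably transfected HEK293 cells; test compounds are added after overnight (12 h) attachment and left 24 hr, and signal loss in luminescence marks inhibition.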
GLP-1R agonist: agonists of human GLP-1 receptor | Potency, µM (titrated, usually from 45.6 µM), for the others: top-dose activation, usual class: activators | hit rate 0.007% among 380,000 | P43220 | HEK293 GLP-1R CRE-luciferase, luminescence, 4-6 h; cells express a hypersensitive GLP-1R form; also: % of control where 0% means no effect
PTHR1 agonist: activates the human parathyroid hormone receptor PTHR1. hit rate 0.075% among 410,000. HEK293 GP2 PTHR1 cells, GloSensor cAMP luminescence, 1 h. Potency, µM (highest dose often 115 µM), for inactives: at the highest dose activation, most hits filed as activators. Q03431; also: nearly all actives have a fitted effect of over 55% in size
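HEK-293-derived GP2 cells expressing PTHR1 and a GloSensor cAMP reporter, 3,000/well, plated overnight, given luciferin plus IBMX (each 0.5 mM as added) for 1 h at 37 °C, then compound for 1 h at 37 °C. Luminescence was read after 15 min at room temperature.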
GLP1R cytotox: cytotoxicity in counter-screen for GLP-1R inverse agonists | hit rate 0.13% among 410,000 | Potency, µM (series often up to 38.3 µM), without a hit: at the highest dose activity change, negative = inhibition, actives largely listed as inhibitors | HEK293 cAMP-luciferase reporter cells, luminescence, 24 h;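 also: loss of luciferase light is scored as toxicity; % is scaled to controls: 0 for no effect and ±100 for the full control effect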
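Step one: seed cells (200 cells/uL, DMEM with 10% Nu serum, 1% pen-strep). Step two: 12-hour incubation at 37 deg C. Step three: pin 23 nL compound, incubate 24 hr. Step four: add luciferase reagent, read luminescence 12 min later.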
An asterisk follows results filed as active; i = inactive; ? = inconclusive; / = not tested or not shown; [ ] = dose if it differs, or a comment. Calls follow the shape of the dose curve; as a rule, active = well fitted curve in the direction sought with a large enough effect; inconclusive = small, poorly fitted or top-dose-only effect, or another doubt; inactive = no such curve, though single readings can be large; an effect the other way counts as inactive or inconclusive. Potency is read from the fitted curve at half-maximal effect.

SMILES	GLP1R inv ag	GLP-1R agonist	PTHR1 agonist	GLP1R cytotox
CCn1c(CN2CCCCC2)nc2cc(NC(=O)c3ccc([N+](=O)[O-])cc3)ccc21	?	/	-26.8%	-1.5%
Cc1ccc(-c2nnn(CC(=O)N(Cc3ccco3)C(C(=O)NC(C)(C)C)c3ccc(C)o3)n2)o1 (configuration not stated)	1.26µM*	0.4%	-21.1%	1.1%
O=C(NCC(c1cccs1)N1CCc2ccccc21)c1ccccc1 (configuration not stated)	7.08µM*	-1.6%	-2.3%	?
Cc1ccc(CN(C(=O)COc2ccc(Cl)c(C)c2)C2CCS(=O)(=O)C2)o1 (configuration not stated)	?	/	-60.5%	-2.1%
Cc1ccc(NC(=O)c2ccc(Cl)c(NC(=O)c3cccs3)c2)cc1	10µM*	17.4%	-18.9%	-17.2%
C[N+]1=C(/C=C/Nc2ccccc2Cl)C(C)(C)c2ccccc21	-13.6%	5.6%	-84.8%	-7.0%[1.53 µM]
C[C@H](CO)N1C[C@H](C)[C@H](CN(C)C(=O)Nc2ccc(F)cc2)OCc2ccccc2-c2c(n(C)c3ccccc23)C1=O	10µM*	-1.1%	-25.6%	-21.5%
CN1CCN(S(=O)(=O)c2ccc(Cc3ccc(S(=O)(=O)N4CCN(C)CC4)cc3)cc2)CC1	5.62µM*	-9.0%	i	-1.4%
Cc1ccc(C)c(N(C)C(=O)c2cn(C)c(=O)c3ccccc23)c1	6.31µM*	/	-25.3%	28.3%
COC(=O)c1sccc1S(=O)(=O)N(CC(=O)Nc1cc(C)ccc1C)c1ccc(C)c(C)c1	12.6µM*	/	i	-4.6%
Cc1cccc(C)c1NC(=O)CCCSc1nnc(-c2ccc(F)cc2)n1-c1ccccc1	?	1.2%	-49.9%	-13.2%
O=C(Cn1c(=O)oc2cc(S(=O)(=O)NCc3ccccc3)ccc21)NCc1ccc(F)cc1	?	/	-12.3%	-3.6%
Clc1ccc(C(c2cccs2)N2CCNCC2)cc1 (configuration not stated)	4.47µM*	12.9%	i	-12.5%
COc1ccc(-c2nc(CN3CCC(C(=O)NCCCN4CCN(c5ccccc5F)CC4)CC3)c(C)o2)cc1OC	10µM*	/	-0.2%	12.6µM*
Oc1ccccc1C=NNC(=S)NC1CC2C=CC1C2 (configuration not stated)	?	16.9%	-31.4%	?
O=C1CCC(/C=C/c2ccccc2)=NN1Cc1ccc(Cl)c(Cl)c1	0.0%	7.4%	i	9.7%
O=C1C2C3C=CC(C3)C2C(=O)N1CCN1CCN(S(=O)(=O)c2ccc3ccccc3c2)CC1 (configuration not stated)	11.2µM*	-3.6%	-82.1%	-16.5%
COc1cc(C(=O)N(CCCN(C)C)c2nc3c(OC)cccc3s2)cc(OC)c1OC	?	/	?	-3.1%
CCOC(=O)c1c(Nc2cccc(C(=O)OC)c2)nnc(-c2ccccc2)c1-c1ccccc1	0.6%	-5.7%	-17.9%	1.0%
COc1ccc(C=NCCc2ccc(OC)c(OC)c2)cc1OC	10.7%	4.8%	i	2.1%
CN(C)C(=O)CSc1ccc(S(=O)(=O)N2CCOCC2)cn1	9.0%	-0.3%	-13.3%	-4.6%
CCN(CC(=O)NC(=O)NCc1ccco1)Cc1nc2ccccc2c(=O)[nH]1	-12.3%	0.1%	-27.7%	11.2µM*
O=C(Cn1cc(SCc2c(F)cccc2Cl)c2ccccc21)N1CCCCCC1	10µM*	/	-40.4%	-5.7%
CN(C(=S)NC(=O)c1ccccc1Br)C1CCCCC1	10µM*	2.5%	i	?
C=C(C)C(=O)OCC(=O)NCc1ccccc1	?	-0.5%	21.9%	11.2µM*
SMILES	GLP1R inv ag	GLP-1R agonist	PTHR1 agonist	GLP1R cytotox
COc1ccc(CSc2nc3ccncc3n2CC(=O)Nc2cc(C)cc(C)c2)cc1	?	/	-8.4%	?
OC(CNC1CCCCCC1)COc1cccc2ccccc12 (configuration not stated)	11.2µM*	4.8%	-19.8%	?
CC(C)c1nnc(NC(=O)c2nc(S(=O)(=O)Cc3ccccc3F)ncc2Cl)s1	?	-10.4%	-32.8%	?
CC(C(=O)Nc1ccc2c(c1)OCO2)N(C)CC(=O)Nc1ccc(Cl)cc1 (configuration not stated)	?	7.9%	i	-14.9%
CN(CCOc1ccc(Cl)cc1)C(=O)c1cc(-c2ccco2)nc2ccccc12	10µM*	1.7%	-33.0%	?
CN(C)c1cccc(C(=O)NNC(=O)CN2C(=O)C3CC=CCC3C2=O)c1 (configuration not stated)	8.2%	15.0%	-17.2%	-10.5%
COc1ccccc1-c1noc(CSc2nc3ccc(C)cc3[nH]2)n1	-28.2%	/	-33.5%	1.8%
CC(/C=C1\SC(=S)N(CCC(=O)Nc2ccccc2O)C1=O)=C\c1ccccc1	5.62µM*	-13.4%	i	-4.4%
Cc1ccc(Cl)cc1NC(=O)CN1C(=O)CSc2ccc(S(=O)(=O)N3CCCC3)cc21	-18.8%	/	-6.0%	-6.0%
Cc1cccc(C(=O)NC(NCc2ccco2)C(Cl)(Cl)Cl)c1 (configuration not stated)	?	1.5%	i	-0.8%
N#C/C(=C(/O)COC(=O)CSc1ccc(Cl)cc1)c1nc2ccccc2[nH]1	?	-18.3%	-9.9%	8.91µM*
O=C(CON=C1c2ccccc2-c2ccccc21)NC12CC3CC(CC(C3)C1)C2	1µM*	2.9%	-13.0%	-21.5%
COc1cccc(C(=O)NCC2(c3ccccc3)CCCC2)c1OC	7.08µM*	14.7%	-19.8%	2.6%
CC1(C)CC2CC(C)(CN2C(=O)c2cc(-c3ccccc3)on2)C1 (configuration not stated)	2.82µM*	12.3%	i	-2.7%
CC1(C)CC[C@]2(C(=O)n3ccnc3)CC[C@]3(C)[C@H](C(=O)C=C4[C@@]5(C)C=C(C#N)C(=O)C(C)(C)[C@@H]5CC[C@]43C)[C@@H]2C1	2.51µM*	-1.7%	-0.8%	-10.2%
CCC(=O)N1CCN(c2ccc(NC(=O)c3cc4ccccc4o3)cc2Cl)CC1	11.2µM*	-37.8%	-19.6%	-6.3%
CCOC(=O)c1c(CN2CCN(C)CC2)n(-c2ccccc2)c2cc(Br)c(O)cc12	?	3.7%	i	12.9%
COc1ccc(C(=O)CSc2nnc(CNc3ccc(C)cc3C)n2Cc2ccco2)cc1	0.0%	-0.6%	-16.4%[57.5 µM]	-19.7%
Cn1c(-c2ccc(F)cc2)cnc1NCc1cc2c(cc1[N+](=O)[O-])OCO2	?	-0.6%	i	-28.2%
CCCCCCCCCCCCCCCC(=O)O[C@H]1[C@@H](O)[C@@H](O)[C@@H]([C@H](NC(=O)[C@@H]2C[C@@H](CCC)CN2C)[C@H](C)Cl)O[C@@H]1SC	/	-1.2%	/	/
COc1ccc(Cl)cc1NC(=O)c1cccc(-n2cnnn2)c1	7.5%	0.6%	-3.9%	20.4%
COC(=O)N/N=C/C1=C[N+](=O)c2ccccc2[N+]1=O	/	-4.4%	/	/

Screens: PubChem, National Center for Advancing Translational Sciences (NCATS)
